# “And” between values parts separate entries of the source, which are not always exact repeats. Equal values may be shown once. The source made the active and inactive calls. Rule as the data show it, unless noted: active = parasite load remaining mostly below about 12% (no sharp cut-off); inactive = mostly above about 10%.
# Experiments:
# [1] = compounds altering viability of human ES cells (AID 493140; call rule not given here;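 also: cells exposed to compounds for four days before counting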); details: human embryonic stem cell survival screen; stronger effect = higher value
# [2] = P. berghei load reduction in hepatocytes – cell-based, HepG2, luciferase luminescence, HepG2 viability, primary screen (AID 624349);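 also: 100% = mean of DMSO negative control wells on the same plate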; details: P. berghei liver stage in HepG2, luciferase luminescence, concentration not given here; parasite load remaining: stronger effect = lower value; viability: measured here: HepG2 viability without parasites
# [3] = Wnt pathway potentiators raising nuclear beta-catenin – imaging, WNT3A-conditioned medium, mouse C2C12, NPC library, primary screen (AID 1117326; in the data active = nuclear beta-catenin stimulation mostly above about 4.2%, no sharp cut-off; inactive = mostly below about 10%); details: stronger effect = higher value
# [4] = stimulators of insulin release from INS-1E, primary screen, cell-based, 5 mM glucose, NPC library (AID 1117329;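 active = compound raises insulin release from rat beta cells at 5 mM glucose, no numeric limit stated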); details: rat INS-1E insulin secretion, at 10 µM, stronger effect = higher value
# [5] = growth inhibition of GSK3B-pretreated HCT116 cells – cell-based, CellTiter-Glo, 0.2 to 20 µM (AID 1117336;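 active = compounds lowering colon cancer cell viability after pretreatment blocking the GSK3B kinase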); details: HCT116 viability after GSK3B inhibitor, at 20 µM, stronger effect = higher value
# [6] = inhibition of endothelial tube formation, primary screen, imaging, VEGF stimulated, CD31 staining, tube area, NPC library (AID 1117340;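 active = compound that reduces growth-factor-driven endothelial tube area in a mixed cell culture, no cutoff stated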); details: VEGF-stimulated ADSC/ECFC co-culture, at 10 µM, stronger effect = higher value
# [7] = GLP1 release stimulators, primary, NCI-H716, NPC library (AID 1117341;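 active = compound raises GLP1 secretion from the human gut endocrine cells, with no numeric limit stated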); details: NCI-H716 cells, at 10 µM, stronger effect = higher value
# [8] = HCT116 colon cancer cell growth inhibition, primary screen, CellTiter-Glo luminescence, NPC library (AID 1117342;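 active = compounds that lower survival of HCT116 colon cancer cells in the luminescence readout, no numeric limit stated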); details: at 20 µM (top of the series)
# [9] = reduced SW480 viability measured with CellTiter-Glo, NPC library, primary (AID 1117343;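 active = compounds that lower viability of the colon cancer cells in the luminescence readout, with no numeric limit stated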); details: CellTiter-Glo luminescence; at 20 µM (top of the series) unless noted
# [10] = NPC library primary testing for decreased DLD-1 cell viability via CellTiter-Glo (AID 1117346;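 active = compounds that lower survival of DLD-1 colon cancer cells in the luminescence readout, no cutoff given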); details: DLD-1 viability, CellTiter-Glo luminescence; at 20 µM (top of the series)
# [11] = EMT-state selective cytotoxicity in co-culture – imaging, PC-3E GFP, TEM4-18 mCherry, primary screen (AID 1345086;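 active = compounds killing one labelled cell type while sparing the other, by normalised counts and ratio limits, not self-fluorescent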;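 as to all read-outs here: cells exposed to compound for 72 h before imaging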;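 as to red/green cell ratio (normalised): normalised mesenchymal count divided by normalised epithelial count so high means epithelial killing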); details: PC-3E GFP / TEM4-18 mCherry co-culture, imaging cell counts, at 1 µM; for red/green cell ratio (normalised): actives lie on both sides, counts scaled to control wells, 1 = unselective
# [12] = viability loss with induced miR-34 in A549 – imaging, A549 dox-inducible miR-34, nuclei and caspase counts, primary screen (AID 1347080;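 active = compounds whose cell count with miR-34 switched on is under 0.7 times the count with it off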); details: A549 miR-34 inducible, Hoechst nuclei count, 48 h
# [13] = MELAS cybrid and Rieske KO viability enhancers – cell-based, MELAS cybrids, Rieske KO mouse fibroblasts, CellTiter-Glo, primary screen (AID 1508586;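 active = mean z-score across replicates of 1.96 or higher in either the MELAS or the Rieske mutant cell line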;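 also: z relative to plate mean and SD of compound and empty wells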); details: low glucose
# [14] = biological target: NAD(+) hydrolase SARM1 (Homo sapiens) (UniProt Q6SZW1); test: blocking NAD cleavage by SARM1 SAM-TIR – cell lysate, NAD-Glo luminescence (AID 1508614;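 active = compound whose remaining NAD level is above about 45 nM, limit read from the data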;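 also: higher remaining NAD means stronger inhibition of SARM1 NADase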); details: SAM-TIR HEK293T lysate NADase, at 1 µM, stronger effect = higher value
# NAD(+) hydrolase SARM1 (Homo sapiens), sequence (Q6SZW1 whole entry, looked up): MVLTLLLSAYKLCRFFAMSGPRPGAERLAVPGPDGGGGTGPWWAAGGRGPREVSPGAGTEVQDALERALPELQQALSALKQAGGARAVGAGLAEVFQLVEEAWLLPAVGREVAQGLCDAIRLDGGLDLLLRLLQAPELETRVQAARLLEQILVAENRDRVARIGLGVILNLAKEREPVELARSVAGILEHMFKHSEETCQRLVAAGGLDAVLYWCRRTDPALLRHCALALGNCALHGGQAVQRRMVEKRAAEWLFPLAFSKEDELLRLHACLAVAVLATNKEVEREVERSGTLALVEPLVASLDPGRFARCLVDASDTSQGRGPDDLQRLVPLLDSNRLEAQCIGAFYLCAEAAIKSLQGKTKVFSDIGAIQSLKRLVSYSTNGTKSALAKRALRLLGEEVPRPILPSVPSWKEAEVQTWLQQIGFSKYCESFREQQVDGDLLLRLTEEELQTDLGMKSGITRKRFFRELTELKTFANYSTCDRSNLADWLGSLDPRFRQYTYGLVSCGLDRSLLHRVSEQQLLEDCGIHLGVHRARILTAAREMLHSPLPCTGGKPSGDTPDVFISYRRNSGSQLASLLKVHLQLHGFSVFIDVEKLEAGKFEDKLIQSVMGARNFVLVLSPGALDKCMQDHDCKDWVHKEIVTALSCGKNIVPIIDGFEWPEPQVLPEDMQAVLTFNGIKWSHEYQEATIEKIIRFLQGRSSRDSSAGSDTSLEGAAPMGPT
# [15] = measured here: epithelial PC-3E GFP cell survival
# [16] = measured here: mesenchymal TEM4-18 mCherry cell survival
# [17] = stronger effect = lower value, cell number ratio, induced over uninduced
# [18] = measured here: relative caspase fold change +Dox/-Dox
# [19] = measured here: total cells with miR-34 induction, stronger effect = lower value
# [20] = measured here: total cells without miR-34 induction
# [21] = MELAS cybrid survival, CellTiter-Glo 48 h, stronger effect = higher value
# [22] = Rieske KO mouse fibroblast survival, CellTiter-Glo 72 h
smiles,measurement,setting,value
Cc1c(N)c(=O)n(-c2ccccc2)n1C,survival,[1],19.6 (inactive)
same,parasite load remaining,[2],27.9% (inactive) and 86.5% (inactive) and 114% (inactive)
same,viability,[2],47% and 66.5% and 89.3%
same,nuclear beta-catenin stimulation,[3]; at 10 µM,1.1% (inactive)
same,nuclear beta-catenin stimulation,"[3]; stimulation, at 2 µM",1.8%
same,insulin secretion stimulation,[4],-0.3% (inactive)
same,viability decrease,[5],-9.25% (inactive)
same,tube area decrease,[6],-13.4% (inactive)
same,GLP1 secretion stimulation,[7],1.1% (inactive)
same,inhibition of viability,[8],-5.1% (inactive)
same,viability decrease (inhibition),[9],45.9% (inactive)
same,viability decrease (inhibition),[10],10.9% (inactive)
same,red/green cell ratio (normalised),[11],0.99 (inactive)
same,normalised cell number,[11]; [15],1.14
same,normalised cell number,[11]; [16],1.13
same,fold change,[12]; [17],0.844 (inactive)
same,fold change,[12]; [18],1.06
same,cell count,[12]; [19],8260
same,cell count,[12]; [20],9790
same,z-score,[13]; [21],-0.073 (inactive)
same,z-score,[13]; [22],-0.119
CCCOc1cc(N)ccc1C(=O)OCCN(CC)CC,survival,[1],9.5 (inactive)
same,parasite load remaining,[2],77.2% (inactive)
same,viability,[2],75.5%
same,nuclear beta-catenin stimulation,[3]; at 10 µM,0% (inactive)
same,nuclear beta-catenin stimulation,"[3]; stimulation, at 2 µM",0.6%
same,insulin secretion stimulation,[4],4.5% (inactive)
same,viability decrease,[5],-4.1% (inactive)
same,tube area decrease,[6],-15.3% (inactive)
same,GLP1 secretion stimulation,[7],-1.7% (inactive)
same,inhibition of viability,[8],-3.9% (inactive)
same,viability decrease (inhibition),[9],4% (inactive)
same,viability decrease (inhibition),[10],-9.1% (inactive)
same,red/green cell ratio (normalised),[11],1 (inactive)
same,normalised cell number,[11]; [15],1.21
same,normalised cell number,[11]; [16],1.21
same,fold change,[12]; [17],0.973 (inactive)
same,fold change,[12]; [18],0.697
same,cell count,[12]; [19],9580
same,cell count,[12]; [20],9850
same,z-score,[13]; [21],-0.734 (inactive)
same,z-score,[13]; [22],-0.617
same,remaining NAD,[14],10 nM (inactive)
O=c1[nH]c(=O)c2ccccc2o1,nuclear beta-catenin stimulation,[3]; at 10 µM,0.9% (inactive)
same,nuclear beta-catenin stimulation,"[3]; stimulation, at 2 µM",0.3%
same,insulin secretion stimulation,[4],-1.9% (inactive)
same,viability decrease,[5],-6.75% (inactive)
same,tube area decrease,[6],10.2% (inactive)
same,GLP1 secretion stimulation,[7],0.9% (inactive)
same,inhibition of viability,[8],-33.3% (inactive)
same,viability decrease (inhibition),[9],102% (active)
same,viability decrease (inhibition),[10],-5.5% (inactive)
same,red/green cell ratio (normalised),[11],0.79 (inactive)
same,normalised cell number,[11]; [15],1.11
same,normalised cell number,[11]; [16],0.88
same,fold change,[12]; [17],0.86 (inactive)
same,fold change,[12]; [18],0.838
same,cell count,[12]; [19],8540
same,cell count,[12]; [20],9930
same,remaining NAD,[14],10 nM (inactive)
O=C(O)Cc1ccc(-c2ccccc2)cc1,survival,[1],7.67 (inactive)
same,parasite load remaining,[2],98.2% (inactive)
same,viability,[2],99.7%
same,nuclear beta-catenin stimulation,[3]; at 10 µM,-0.4% (inactive)
same,nuclear beta-catenin stimulation,"[3]; stimulation, at 2 µM",0.3%
same,insulin secretion stimulation,[4],-1.1% (inactive)
same,viability decrease,[5],-34.7% (inactive)
same,tube area decrease,[6],6.9% (inactive)
same,GLP1 secretion stimulation,[7],1.7% (inactive)
same,inhibition of viability,[8],2.33% (inactive)
same,viability decrease (inhibition),[9],7.7% (inactive)
same,viability decrease (inhibition),[10],-10.7% (inactive)
same,red/green cell ratio (normalised),[11],0.72 (inactive)
same,normalised cell number,[11]; [15],1.44
same,normalised cell number,[11]; [16],1.04
same,fold change,[12]; [17],0.915 (inactive)
same,fold change,[12]; [18],1.39
same,cell count,[12]; [19],9920
same,cell count,[12]; [20],10800
same,z-score,[13]; [21],0.702 (inactive)
same,z-score,[13]; [22],-0.122
same,remaining NAD,[14],10 nM (inactive)
COc1cc(/C=C/C(N)=O)cc(OC)c1OC,nuclear beta-catenin stimulation,[3]; at 10 µM,1.1% (inactive)
same,nuclear beta-catenin stimulation,"[3]; stimulation, at 2 µM",0.6%
same,insulin secretion stimulation,[4],0.8% (inactive)
same,viability decrease,[5],-4.6% (inactive)
same,tube area decrease,[6],11.9% (inactive)
same,GLP1 secretion stimulation,[7],0.1% (inactive)
same,inhibition of viability,[8],-6% (inactive)
same,viability decrease (inhibition),[9],6.6% (inactive)
same,viability decrease (inhibition),[10],4.6% (inactive)
same,red/green cell ratio (normalised),[11],0.8 (inactive)
same,normalised cell number,[11]; [15],1.28
same,normalised cell number,[11]; [16],1.03
same,fold change,[12]; [17],0.933 (inactive)
same,fold change,[12]; [18],0.864
same,cell count,[12]; [19],8570
same,cell count,[12]; [20],9180
same,remaining NAD,[14],10 nM (inactive)
O=C(NCC(O)CO)c1c(I)c(C(=O)NCC(O)CO)c(I)c(N(CCO)C(=O)CO)c1I (stereo not given),survival,[1],5.33 (inactive)
same,parasite load remaining,[2],117% (inactive)
same,viability,[2],103%
same,nuclear beta-catenin stimulation,[3]; at 10 µM,0.6% (inactive)
same,nuclear beta-catenin stimulation,"[3]; stimulation, at 2 µM",1.1%
same,insulin secretion stimulation,[4],2.2% (inactive)
same,viability decrease,[5],-0.3% (inactive)
same,tube area decrease,[6],-24.3% (inactive)
same,GLP1 secretion stimulation,[7],-2.6% (inactive)
same,inhibition of viability,[8],50.9% (active)
same,viability decrease (inhibition),[9],15.5% (inactive)
same,viability decrease (inhibition),[10],27.9% (inactive)
same,red/green cell ratio (normalised),[11],0.86 (inactive)
same,normalised cell number,[11]; [15],1.25
same,normalised cell number,[11]; [16],1.07
same,fold change,[12]; [17],0.865 (inactive)
same,fold change,[12]; [18],1.27
same,cell count,[12]; [19],8520
same,cell count,[12]; [20],9850
same,z-score,[13]; [21],-0.49 (inactive)
same,z-score,[13]; [22],-1.02
same,remaining NAD,[14],10 nM (inactive)
CC(=O)c1ccc2c(c1)N(CCCN1CCC(CCO)CC1)c1ccccc1S2,survival,[1],3.92 (inactive)
same,parasite load remaining,[2],69.8% (inactive)
same,viability,[2],79.8%
same,nuclear beta-catenin stimulation,[3]; at 10 µM,3% (inactive)
same,nuclear beta-catenin stimulation,"[3]; stimulation, at 2 µM",0.4%
same,insulin secretion stimulation,[4],1.7% (inactive)
same,viability decrease,[5],78.7% (active)
same,tube area decrease,[6],3.9% (inactive)
same,GLP1 secretion stimulation,[7],-6.7% (inactive)
same,inhibition of viability,[8],77.2% (active)
same,viability decrease (inhibition),[9],85.4% (active)
same,viability decrease (inhibition),[10],60% (active)
same,red/green cell ratio (normalised),[11],1.13 (inactive)
same,normalised cell number,[11]; [15],0.92
same,normalised cell number,[11]; [16],1.04
same,fold change,[12]; [17],0.911 (inactive)
same,fold change,[12]; [18],0.592
same,cell count,[12]; [19],8130
same,cell count,[12]; [20],8930
same,z-score,[13]; [21],-0.364 (inactive)
same,z-score,[13]; [22],-0.0941
same,remaining NAD,[14],10 nM (inactive)
CC(=O)Nc1ccc(C(=O)O)cc1,nuclear beta-catenin stimulation,[3]; at 10 µM,-0.6% (inactive)
same,nuclear beta-catenin stimulation,"[3]; stimulation, at 2 µM",0.4%
same,insulin secretion stimulation,[4],-1.8% (inactive)
same,viability decrease,[5],-11.6% (inactive)
same,tube area decrease,[6],-12.7% (inactive)
same,GLP1 secretion stimulation,[7],-0.1% (inactive)
same,inhibition of viability,[8],-18.3% (inactive)
same,viability decrease (inhibition),[9],13.7% (inactive)
same,viability decrease (inhibition),[10],11.3% (inactive)
same,red/green cell ratio (normalised),[11],1.14 (inactive)
same,normalised cell number,[11]; [15],0.87
same,normalised cell number,[11]; [16],0.99
same,fold change,[12]; [17],0.937 (inactive)
same,fold change,[12]; [18],1.06
same,cell count,[12]; [19],9250
same,cell count,[12]; [20],9880
same,remaining NAD,[14],10 nM (inactive)
CN(C)CC/C=C1\c2ccccc2Sc2ccc(Cl)cc21,parasite load remaining,[2],79% (inactive) and 61.2% (inactive) and 17.9% (inactive)
same,viability,[2],83.4% and 97.6% and 84.5%
same,nuclear beta-catenin stimulation,[3]; at 10 µM,1.8% (inactive)
same,nuclear beta-catenin stimulation,"[3]; stimulation, at 2 µM",0.5%
same,insulin secretion stimulation,[4],20.8% (active)
same,viability decrease,[5],51.1% (active)
same,tube area decrease,[6],42.6% (active)
same,GLP1 secretion stimulation,[7],15.7% (inactive)
same,inhibition of viability,[8],94.8% (active)
same,viability decrease (inhibition),[9],127% (active)
same,viability decrease (inhibition),[10],98.6% (active)
same,red/green cell ratio (normalised),[11],1.04 (inactive)
same,normalised cell number,[11]; [15],1.11
same,normalised cell number,[11]; [16],1.16
same,fold change,[12]; [17],0.848 (inactive) and 0.855 (inactive)
same,fold change,[12]; [18],1.41 and 2.28
same,cell count,[12]; [19],6900 and 9070
same,cell count,[12]; [20],8140 and 10600
same,z-score,[13]; [21],0.287 (inactive)
same,z-score,[13]; [22],0.968

# Source: PubChem BioAssay
